From PubChem
PLAP act – activators of human placental alkaline phosphatase. P05187. hit rate 1.2% among 96,000. AID 696. activation fold at 20 µM. purified PLAP enzyme, luminescent substrate read-out; stronger effect = higher value; in the data active = activation fold above about 2
sEH act – activators of human soluble epoxide hydrolase; purified human sEH enzymatic activity, activator screen; hit rate 0.04% among 91,000; activation, % at 2 µM; in the data active = activation above about 37%
Target sequence (P34913 whole entry, looked up): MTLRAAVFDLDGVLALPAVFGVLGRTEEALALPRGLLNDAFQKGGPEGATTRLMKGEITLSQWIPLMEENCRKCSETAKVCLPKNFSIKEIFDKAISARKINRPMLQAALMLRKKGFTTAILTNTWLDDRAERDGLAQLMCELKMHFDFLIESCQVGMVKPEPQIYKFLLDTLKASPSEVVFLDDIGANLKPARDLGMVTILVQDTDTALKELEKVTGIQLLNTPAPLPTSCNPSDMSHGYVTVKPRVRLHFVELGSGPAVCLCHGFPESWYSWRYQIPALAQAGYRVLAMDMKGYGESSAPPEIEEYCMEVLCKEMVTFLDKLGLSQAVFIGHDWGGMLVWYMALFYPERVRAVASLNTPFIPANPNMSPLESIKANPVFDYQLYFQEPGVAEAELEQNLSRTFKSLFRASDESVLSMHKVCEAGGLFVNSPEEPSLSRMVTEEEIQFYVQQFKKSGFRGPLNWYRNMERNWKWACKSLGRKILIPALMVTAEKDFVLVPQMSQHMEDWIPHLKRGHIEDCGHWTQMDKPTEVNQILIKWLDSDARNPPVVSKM
BAP1 inh – inhibitors of human BAP1 deubiquitinase; Q92560; recombinant BAP1, Ub-AMC hydrolysis fluorescence kinetic; stronger effect = lower value; calls only at 20 µM; hit rate 0.48% among 72,000;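 active = activity remaining at or below 50% of control, provided the compound also passes the data quality filters; inactive = the rest, including low values that fail the filters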
sEH inhibitor – inhibitors of human soluble epoxide hydrolase; inhibition, % at 2 µM; P34913; hit rate 0.34% among 91,000; AID 707; recombinant human sEH enzymatic activity assay; in the data active = inhibition above about 80%
BAP1 inh confirm – confirmation of human BAP1 enzyme inhibitors. hit rate 8% among 310. shares compounds with BAP1 inh. % of control activity, % at 20 µM. purified BAP1, Ub-ethyl ester hydrolysis, HPLC; stronger effect = lower value. AID 753;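 active = percent of control activity at or below 60%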
Each line names hits and unclear results; the compound was inactive in the other large screens (follow-up assays come after a bar, where shown). In the library only some 1.5% were active in any assay of this set; here they are far more common.

O=C1c2cccc([N+](=O)[O-])c2C(=O)N1c1cc([N+](=O)[O-])ccc1Cl	none (no result: PLAP act, sEH act, sEH inhibitor)
c1ccc(-c2nnc3sc(-c4csc5c4CCCC5)nn23)cc1	BAP1 inh active | BAP1 inh confirm 59.4
CC(NC(=O)CN(C)Cc1nc2ccccc2c(=O)[nH]1)c1ccccc1 (stereo unspecified)	PLAP act 2.3 (no result: BAP1 inh)
CCc1ccc2[nH]c(=O)c(CN(Cc3ccc4c(c3)OCO4)Cc3nnnn3C3CCCC3)cc2c1	none (not shown: BAP1 inh)
COc1ccc(CCN2C(=O)C3C4CC(C5C(C(=O)N/N=C\c6ccc(Cl)cc6)=NOC45)C3C2=O)cc1OC (stereo unspecified)	sEH inhibitor 94 (no result: BAP1 inh)
Cc1ccnc(NS(=O)(=O)c2ccc(NS(=O)(=O)c3c(C(C)C)cc(C(C)C)cc3C(C)C)cc2)n1	none (no result: PLAP act, sEH act, sEH inhibitor)
Cc1ccc2[nH]c(=O)c(C(c3nnnn3CCc3ccccc3)N3CCOCC3)cc2c1 (stereo unspecified)	BAP1 inh active | BAP1 inh confirm inactive
CCC(c1nnnn1C1CCCC1)N(Cc1cccs1)Cc1cc2cc(C)ccc2[nH]c1=O (stereo unspecified)	BAP1 inh active | BAP1 inh confirm inactive
COCCCn1c(Cc2csc(Nc3cccc(Cl)c3)n2)nnc1SCC(=O)OC	PLAP act 2
CCOC(=O)C1CCN(c2nc3cc(OC)ccc3cc2C#N)CC1	BAP1 inh active | BAP1 inh confirm inactive
CC1Cc2ccccc2N1C(=O)c1cc2c(=O)n3ccccc3nc2n1C (stereo unspecified)	BAP1 inh active | BAP1 inh confirm inactive
O=C(O)C1C(C(=O)Nc2cccc(Cl)c2)C2C=CC1C21CC1 (stereo unspecified)	none (no result: PLAP act, sEH act, sEH inhibitor)
CCCCCCn1c(-c2ccco2)nc2oc3cc(OC)ccc3c(=O)c2c1=O	BAP1 inh active | BAP1 inh confirm inactive
COc1cc(C2NC(=O)NC(C)=C2C(=O)OCC(Cl)(Cl)Cl)cc(OC)c1OC (stereo unspecified)	none (no result: PLAP act, sEH act, sEH inhibitor)
Cc1cccn2c(=O)c3cc(C(=O)N4CCc5ccccc54)n(C)c3nc12	BAP1 inh active (no result: PLAP act, sEH act, sEH inhibitor) | BAP1 inh confirm inactive
COc1cccc(C(=O)N/N=C2/SCC(=O)N2CCc2ccc(OC)c(OC)c2)c1	none (no result: BAP1 inh)
CCCN(CCC)c1ncnc2nc[nH]c12	PLAP act 2.3 (no result: sEH act, sEH inhibitor)
COc1cc(NC(=O)c2cc3ccccc3o2)c(OC)cc1Br	BAP1 inh active | BAP1 inh confirm inactive
CC1CCc2nc(NC(=O)c3cc(C(C)(C)C)nn3C)sc2C1 (stereo unspecified)	BAP1 inh active (no result: PLAP act, sEH act, sEH inhibitor) | BAP1 inh confirm inactive
COc1ccc(Cn2nnnc2C(C(C)C)N(Cc2ccco2)Cc2cccs2)cc1 (stereo unspecified)	BAP1 inh active | BAP1 inh confirm inactive
CC(=O)c1c(C)oc2ccc(N(C(=O)c3ccc(Cl)cc3)S(=O)(=O)c3ccccc3)cc12	none (no result: PLAP act, sEH act, sEH inhibitor)
COc1cc(NC(=O)c2cc3ccccc3o2)c(OC)cc1Cl	none
COc1ccccc1CNC(=O)CN(c1ccc(C)cc1)S(=O)(=O)c1c(C)n[nH]c1C	none
CCOc1ccc(N2Cc3ccccc3C2)cc1	BAP1 inh active | BAP1 inh confirm inactive
N#Cc1c(NC(=O)CN2CCN(S(=O)(=O)c3ccc4c(c3)OCCO4)CC2)sc2c1CCC2	BAP1 inh active | BAP1 inh confirm inactive
CCOC(=O)CSc1nnc(CNc2cccc(Cl)c2)n1C	none (no result: PLAP act, BAP1 inh)
O=C(NC1CCCCCCC1)C1CCN(c2nc3ccccc3o2)CC1	sEH inhibitor 93
O=C(CSc1nnc(-c2cc3ccccc3cc2O)n1Cc1ccco1)c1ccc(F)cc1	BAP1 inh active | BAP1 inh confirm inactive
O=C(CSc1nc2c(c(=O)n1-c1ccc(F)cc1)SCC2)Nc1ccc2c(c1)OCO2	none (no result: PLAP act, BAP1 inh)
O=C(c1cc2nc(-c3cccs3)cc(C(F)(F)F)n2n1)N1CCN(c2ccccc2)CC1	none (no result: PLAP act, sEH act, sEH inhibitor)
Cc1ccc(S(=O)(=O)N=C(Nc2cccc([N+](=O)[O-])c2)c2ccccc2)cc1	none (no result: PLAP act, sEH act, sEH inhibitor)
CCCc1cc(=O)oc2cc(C)c(CN3CCCC3)c(O)c12	BAP1 inh active (no result: sEH act, sEH inhibitor) | BAP1 inh confirm inactive
COc1cccc(C(c2nnnn2CCc2ccccc2)N2CCN(c3ccccc3)CC2)c1OC (stereo unspecified)	none (no result: PLAP act)
CCOC(=O)C1CCN(Cc2ccc(Cl)c(Cl)c2)CC1	PLAP act 2 (no result: BAP1 inh)
CCOC(=O)C1CCN(Cc2ccc(F)cc2)CC1	none (no result: PLAP act)
O=C(CSc1nnc(COc2ccccc2)o1)N1CCN(c2ccccc2)CC1	none (no result: PLAP act)
COc1ccc(-n2c(SCC(=O)Nc3ccc4c(c3)OCO4)nc3c(c2=O)SCC3)cc1	BAP1 inh active | BAP1 inh confirm inactive
Cc1nnc(C)n1N1C(=O)c2cccc3cccc(c23)C1=O	none (not shown: BAP1 inh)
Cc1nc2scc(-c3cccs3)c2c(=O)[nH]1	none (no result: BAP1 inh)
Cc1ccc(NC(=O)c2ccc(C)c(C)c2)cc1	none (no result: PLAP act, sEH act, sEH inhibitor)
CC(C)(C)c1ccc(OCC(=O)Nc2ccc3oc(-c4ccc(F)cc4)nc3c2)cc1	none (no result: PLAP act, sEH act, sEH inhibitor)
COc1ccc2nc(N3CCC(O)CC3)c(C#N)cc2c1	none
COc1ccccc1C(=O)Nc1c(C)n(C)n(-c2ccccc2)c1=O	none
CC(C)C(c1nnnn1Cc1ccccc1)N(Cc1ccco1)Cc1cccs1 (stereo unspecified)	none
Cc1ccc2cc(CN(Cc3ccc(F)cc3)Cc3nnnn3C3CCCC3)c(=O)[nH]c2c1	BAP1 inh active | BAP1 inh confirm inactive
O=C(NNS(=O)(=O)c1ccccc1)C1CCN(S(=O)(=O)c2ccc(Cl)cc2)CC1	none (no result: PLAP act, BAP1 inh)
COc1ccccc1C(c1nnnn1CCc1ccccc1)N1CCN(c2ccccc2)CC1 (stereo unspecified)	BAP1 inh active | BAP1 inh confirm inactive
O=C(OCCCN1C(=O)c2cccc3c(N4CCCCC4)ccc(c23)C1=O)c1ccccc1[N+](=O)[O-]	none (no result: PLAP act, sEH act, sEH inhibitor)
Cc1oc(-c2ccccc2F)nc1CN1CCC(C(=O)NC2CCCCCCC2)CC1	PLAP act 2, sEH inhibitor 91
O=C(NCCc1ccccc1)C1CCN(c2nc3ccccc3o2)CC1	none
CCOC(=O)C1=C(C)N=c2s/c(=C/c3ccco3)c(=O)n2C1c1cccc(OC)c1 (stereo unspecified)	BAP1 inh active | BAP1 inh confirm inactive
O=[N+]([O-])c1ccc(Oc2cccc(O)c2)cc1	none (no result: PLAP act, sEH act, sEH inhibitor)
COC(=O)c1ccc(C2NC(C(=O)O)CS2)cc1 (stereo unspecified)	none
Cc1cc(OCc2ccc(F)cc2)nc(-c2ccccc2O)n1	BAP1 inh active | BAP1 inh confirm inactive
CCOc1ccccc1N1CC(O)=C(c2nc3ccccc3s2)C1=N	none
CCOc1ccccc1NC(=O)CN(c1ccc(C)cc1)S(=O)(=O)c1c(C)n[nH]c1C	PLAP act 2.1
O=C(NCc1ccc(F)cc1)c1cccc([N+](=O)[O-])c1	none (no result: PLAP act, sEH act, sEH inhibitor)
CCN(CC(=O)Nc1ccccc1Br)Cc1nc2ccccc2c(=O)[nH]1	PLAP act 2.3 (no result: BAP1 inh)
Cc1ccccc1NC(=S)NNC(=O)c1ccoc1C	PLAP act 2.1 (no result: BAP1 inh)
